Measurements published in PubChem BioAssay AID588475 (Sanford-Burnham Center for Chemical Genomics, 2011).
Where “and” joins values, the source holds several entries; their conditions need not be identical. Equal entries are not always repeated. Out of some 350,000 compounds screened, about 2,100 (0.6%) were called active.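 How the source made its calls: active means inhibition of the ligand-induced calcium signal above about 50% at the single tested concentration (limit read from the data); inactive means the rest.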 The entries come from a sample that favours actives as a whole. The source holds several records for some structures; these can differ, active in one and inactive in another.

Experiment: blockers of CRF-evoked CRF-R2/CRF-BP calcium response – cell-based, HEK293, calcium dye fluorescence, uHTS, primary screen (AID 588475)
Conditions: CRF-induced calcium fluorescence, at 11.8 µM, stronger effect = higher value

| Structure (SMILES) | inhibition |
| --- | --- |
| O=C(NCC(F)(F)F)c1ccc(S(=O)(=O)NCCc2ccc3c(c2)OCCO3)cc1 | 2.25% (inactive) |
| O=C(CCOc1ccccc1)NCc1ccccc1 | 2.03% (inactive) |
| Cc1cccc(CSc2nc3c(c(=O)n2C)SCC3)c1 | 59.8% (active) |
| Cc1ccc2nc(N3C(=O)C(O)=C(C(=O)c4ccco4)C3c3cccc(O)c3)sc2c1 (stereo unspecified) | 51.9% (active) |
| CCCc1nc2c(C)cc(-c3nc4ccccc4n3C)cc2n1Cc1ccc(-c2ccccc2C(=O)O)cc1 | 17.1% (inactive) |
| O=S(=O)(CCc1nc2ccccc2o1)c1ccc(Cl)cc1 | -6.01% (inactive) |
| CC(=O)c1cccc(-n2nnnc2SCC(=O)NNC(=O)C2CCCCC2)c1 | 12.7% (inactive) |
| Fc1ccccc1CNC(=S)Nc1ccc(Cl)cc1 | 66% (active) |
| CCCc1nc(SCC(=O)Nc2ccccc2OC)c2c(=O)n(C)c(=O)n(C)c2n1 | -6.56% (inactive) |
| Cc1ccc(/C=N/NC(=S)Nc2cccc(S(=O)(=O)N(C)C)c2)o1 | 82.9% (active) |
| Cc1nn(-c2ccccc2)c(Cl)c1/C=N/NC(=O)c1nn(C)cc1[N+](=O)[O-] | 15.5% (inactive) |
| COCc1cc(=O)[nH]c(SC)n1 | 9.17% (inactive) |
| COc1ccc(C(=O)NC(=S)Nc2ccc(Cl)cn2)cc1OC | -25.3% (inactive) |
| Cc1ccc(NS(=O)(=O)c2ccc(C(C)C)cc2)cc1S(=O)(=O)N1CCOCC1 | -10.7% (inactive) |
| CN(c1ccc(C(=O)NCCC2=CCCCC2)cc1)S(C)(=O)=O | 3.31% (inactive) |
| O=C(CSc1nc(-c2ccccc2)cs1)Nc1cccc([N+](=O)[O-])c1 | 27.9% (inactive) |
| CCc1ccc(S(=O)(=O)NCC(O)COc2ccc(OC)cc2)cc1 (stereo unspecified) | -4.68% (inactive) |
| Cc1ccc(S(=O)(=O)NC(=O)c2cccc(C)c2)cc1 | -9.88% (inactive) |
| CC1(C)CC(=O)C(N=Nc2c(F)cccc2F)=C(O)C1 | 14.8% (inactive) |
| CCOP(=O)(OCC)C(Nc1ccc([N+](=O)[O-])cc1)c1ccc(Cl)cc1 (stereo unspecified) | 40.7% (inactive) |
| COc1ccc(C2(c3ccc(OC)cc3)NC(=O)N(CC(=O)Nc3cc(C)on3)C2=O)cc1 | -31.2% (inactive) |
| CN(CCOc1ccc(CC2SC(=O)NC2=O)cc1)c1ccccn1 (stereo unspecified) | 66.6% (active) and 12.6% (inactive) |
| Cc1ccccc1-n1c(SCC(=O)Nc2cccc3ccccc23)nc(O)cc1=O | -4.41% (inactive) |

| Structure (SMILES) | inhibition |
| --- | --- |
| Cc1cc(C)cc(C(=O)NC(CC(N)=O)c2ccc(N3CCC(N4CCCCC4)CC3)c([N+](=O)[O-])c2)c1 (stereo unspecified) | 14.9% (inactive) |
| Clc1ccc(Cl)c(Oc2ccc(Oc3nc(Cl)ccc3Cl)cc2)n1 | 55.5% (active) |
| CC(C)[C@H](NC(=O)N1CCn2c1nc1ccccc12)C(=O)NCc1ccc2c(c1)OCO2 | -3.94% (inactive) |
| O=C1CCCCC1C(=O)c1ccccc1 (stereo unspecified) | 52.8% (active) |
| O=C(NCC(=O)N(CC1CCCO1)C(C(=O)NC1CCCCC1)c1ccccc1)c1ccco1 (stereo unspecified) | 2.38% (inactive) |
| O=C(NNC(=O)c1ccccc1O)c1ccccc1O | 24.2% (inactive) |
| COc1ccc(-n2nnnc2SCC(=O)c2ccc(OC)c(OC)c2)cc1 | 51.1% (active) |
| CC(C)=N/N=C1/NC(=O)C(Cc2ccccc2)S1 (stereo unspecified) | 2.42% (inactive) |
| O=C1c2cccc3cccc(c23)C(=O)N1c1cccc(O)c1 | 4.66% (inactive) |
| COc1cccc(CNC(=O)CCC2CCCN(C(=O)c3ccoc3C)C2)c1 (stereo unspecified) | -2.45% (inactive) |
| CC(NC(=O)COC(=O)C1CCN(S(=O)(=O)c2ccccc2C(F)(F)F)CC1)c1ccccc1 (stereo unspecified) | -1.56% (inactive) |
| COC(=O)c1ccc(COc2ccc(C#N)cc2)o1 | 10.2% (inactive) |
| O=C(COC(=O)c1ccc(N2CCCC2=O)cc1)c1ccc(OC(F)F)cc1 | 4.33% (inactive) |
| Cc1ccc(C(=O)Nc2ncccc2C)cc1S(=O)(=O)N1CCOCC1 | -0.48% (inactive) |
| COc1cc(C)nc(N2CCCC(C(=O)NCC(C)C)C2)n1 (stereo unspecified) | -9.18% (inactive) |
| CCc1nnc(NC(=O)CSc2nnnn2-c2cccc(C(C)=O)c2)s1 | 54.4% (active) |
| O=S(=O)(Nc1cc(Cl)ccc1N1CCOCC1)c1ccccc1Cl | 3.16% (inactive) |
| CCOc1ccc(NC(=S)NC(=O)/C=C/c2ccc(OC)cc2)c([N+](=O)[O-])c1 | -8% (inactive) |
| CCOc1ccc(NC(=O)Nc2cc(C)ccc2OC)cc1 | 54.1% (active) |
| O=C(NCCS(=O)(=O)c1ccc(Br)cc1)c1ccccc1Cl | 71.2% (active) |
| CCCCCCCCCCCC(=O)O | 16.1% (inactive) |
| COc1ccc(C(CC(=O)Nc2ccc(C)cc2)NC(=O)C(F)(F)F)cc1 (stereo unspecified) | -3.52% (inactive) |
| COc1ccc([N+](=O)[O-])cc1N(CC(O)CN(CC(C)C)CC(C)C)S(=O)(=O)c1ccc(C)cc1 (stereo unspecified) | -23.4% (inactive) |

| Structure (SMILES) | inhibition |
| --- | --- |
| COCCN1CCn2c(nc3cc(NS(C)(=O)=O)ccc32)C1 | -7.04% (inactive) |
| O=C(CN1C(=O)CC(c2ccccc2)=Nc2ccccc21)NC1CCCCC1 | 3.75% (inactive) |
| O=C(c1nnc(-c2ccc(Cl)cc2)o1)C1CCCC1 | 1.38% (inactive) |
| COc1ccc(/C=C2\SC(=S)N(CCC(=O)N3CCOCC3)C2=O)cc1OC | -7.34% (inactive) |
| CCn1c(SCC(=O)NC2CC2)nnc1-c1ccncc1 | 52% (active) |
| O=C(Cc1cccs1)N(CC1CCCO1)C1(C(=O)NC2CCCCC2)CCCCC1 (stereo unspecified) | -14.9% (inactive) |
| CC1(C)C/C(=N/Nc2ccc([N+](=O)[O-])cc2[N+](=O)[O-])C(C)(C)O1 | -6.77% (inactive) |
| Cc1oc2c(c1C(=O)N1CCOCC1)C(=O)c1ccccc1C2=O | 3.77% (inactive) |
| CC(=O)Nc1ccc(NC(=O)[C@@H](NC(=O)c2cccc(C)c2)C(C)C)cc1 | 4.4% (inactive) |
| C=C(C)CNC(=S)N/N=C/c1ccccc1OCC(=O)O | -10.5% (inactive) |
| CC(C)OP(=O)(OC(C)C)C(Nc1ccccc1)c1cccc([N+](=O)[O-])c1 (stereo unspecified) | -23.4% (inactive) |
| C=CCNC(=S)N/N=C/c1ccc(OCc2ccccc2)cc1 | 95.3% (active) |
| CC(C)(C)NC(=O)CN1CCC(NC(=O)C23CC4CC(CC(C4)C2)C3)CC1 | -2.97% (inactive) |
| O=C(CN(c1cccc(Cl)c1)S(=O)(=O)c1ccccc1)NN=C1CCCC1 | -7.21% (inactive) |
| Cc1ccc(C(=O)Nc2ccccc2C(=O)NC2CCCCC2)cc1S(=O)(=O)N1CCOCC1 | 72.2% (active) |
| CCOc1cc(/C=N/NC(=O)OC)ccc1OCCSc1ccc(Cl)cc1 | -13.1% (inactive) |
| Cc1cccc(CS(=O)(=O)c2ncc(Cl)c(C(=O)Nc3ccc(F)cc3)n2)c1 | 52.3% (active) |
| CCOc1cc(/C=C(/C#N)c2ccc(Cl)cc2)cc(Cl)c1OCC(=O)O | 57.4% (active) |
| CCn1c(SCC(=O)NC2CC2)nnc1-c1ccccn1 | 2.34% (inactive) |
| CC(C)C(NS(=O)(=O)c1cccs1)C(=O)Nc1nc(C(C)(C)C)cs1 (stereo unspecified) | 7.44% (inactive) |
| CCOc1ccc(N(CC(=O)Nc2ccccc2F)S(=O)(=O)c2c(C)[nH]c(=O)[nH]c2=O)cc1 | -6.15% (inactive) |
| O=C(Nc1ccc(Br)cc1)c1cc(S(=O)(=O)Nc2ccccn2)ccc1Cl | -2.82% (inactive) |
| c1ccc(C(=NNc2nc3ccccc3s2)c2ccccn2)cc1 | -36.8% (inactive) |

| Structure (SMILES) | inhibition |
| --- | --- |
| Cc1ccccc1N1CCN(C2CCCN(C(=O)c3cn4c(C)cccc4n3)C2)CC1 (stereo unspecified) | 53.6% (active) |
| COc1ccc(Cn2c(O)c(/C=C3/C=CC=N3)c(=O)[nH]c2=O)cc1 | 0.93% (inactive) |
| NC1=NC(=O)S/C1=C\c1ccc(O)cc1 | 51% (active) |
| O=C(NNS(=O)(=O)c1ccc(F)cc1)c1ccc([N+](=O)[O-])cc1Cl | 0.78% (inactive) |
| COc1cc(-c2nnc(NC(=O)C3=COCCO3)o2)cc(OC)c1OC | -9.37% (inactive) |
| COCCn1c(C)cc(C(=O)CSc2nc3ccccc3c(=O)n2C(C)COC)c1C (stereo unspecified) | 25.5% (inactive) |
| OC(C#CCN1CCOCC1)(c1ccccc1)C1CCCCC1 (stereo unspecified) | -6% (inactive) |
| Cc1ccc(S(=O)(=O)c2c[nH]c3ccc(C)cc3c2=O)cc1 | -6.79% (inactive) |
| CC1=C(C(=O)N(C)C)C(c2ccccc2OC(F)F)NC(=O)N1 (stereo unspecified) | -0.09% (inactive) |
| CCCN(CC(=O)Nc1ccccc1C)C(=O)c1ccc2[nH]c3c(c2c1)CC(C)CC3 (stereo unspecified) | -10.4% (inactive) |
| Cc1nn(-c2ccccc2)c(C)c1/C=C/C(=O)OC(C)C(N)=O (stereo unspecified) | 23.7% (inactive) |
| CCc1c(C)nc(N)n2c(SCC(=O)NC3CCCCC3)nnc12 | -4.43% (inactive) |
| CCOCC(=O)Nc1ncc(S(=O)(=O)c2ccc([N+](=O)[O-])cc2)s1 | -6.17% (inactive) |
| Cc1nn(-c2ccccc2)c(Cl)c1/C=C/C(=O)c1ccc(O)cc1 | 57.7% (active) |
| O=C1CC2(CCCC2)C(=O)N1CN1CCN(S(=O)(=O)c2ccc(F)cc2F)CC1 | 6.17% (inactive) |
| COCC(=O)N1CCc2ccc(NC(=O)c3ccccc3Cl)cc2C1 | 6.03% (inactive) |
| COc1ccc(S(=O)(=O)N2CCOCC2)cc1NC(=O)CC1CC2CCC1C2 (stereo unspecified) | 80.4% (active) |
| COc1ccccc1C1=CC(=O)CCC1 | 9.84% (inactive) |
| C=CCOc1ccc(/C=C2\SC(=S)N(CCC(=O)O)C2=O)cc1 | 53.9% (active) |
| O=C(/C(=N\O)n1cncn1)c1ccc(Br)cc1Br | 14.7% (inactive) |
| COC(=O)[C@]1(Cc2ccccc2)N[C@H](CN(C)S(=O)(=O)c2ccc(OC(F)(F)F)cc2)[C@@H]2C(=O)N(Cc3ccccc3)C(=O)[C@@H]21 | -0.07% (inactive) |
| COCCNC(=O)c1ccc(-n2c(SCc3cccnc3)nc3ccccc3c2=O)cc1 | -8.33% (inactive) |
